Test results taken from PubChem BioAssay.
A number with no mark means an inactive call. Active and inactive are the calls of the source. No stated cut-off is given here; in the data, active means inhibition above about 33%; inactive means the rest.

assay: VP16 transactivation reporter inhibitors, counter-screen for LRH-1 inverse agonist project, cell-based, luminescence, high throughput (AID 651615); conditions: Gal4-VP16 luciferase reporter cells, at 3.6 µM, stronger effect = higher value

| Structure (SMILES) | inhibition |
| --- | --- |
| O=C(CCl)Nc1ccc(Oc2cnc3ccccc3n2)cc1 | 18.3% |
| Cc1ccc(Oc2ccc(C(=O)NCc3ccncc3)cc2)cc1 | 52.9% (active) |
| Cc1ncc(CO)c(/C=N/Nc2ccc(C(F)(F)F)cn2)c1O | 65.7% (active) |
| Cc1ccc(C(=O)C(C(=O)/C=C/c2ccccc2)=C2SCCCS2)cc1 | 44.5% (active) |
| COc1ccc(S(=O)(=O)N2CCOCC2)cc1NC(=O)CCNC(=O)c1ccc(Br)cc1 | 67.4% (active) |
| CN(C)CCNC(=O)c1ccc(Cl)c2cc3ccccc3nc12 | 61% (active) |
| C=C1C(=O)C23CCC4C(C)(C(=O)OC)CCCC4(C)C2CCC1(O)C3 (stereo not drawn) | 74% (active) |
| COc1cccc2c1C(=O)c1c(O)c3c(c(O)c1C2=O)CC(O)(C(C)=O)CC3OC1CC(O)C(O)C(C)O1 (stereo not drawn) | 16.1% |
